Results: ChEMBL document CHEMBL1157539, “Thousands of chemical starting points for antimalarial lead identification” (Nature, 2010)

Tests used:
Assay type in all cases: functional
[1] = test system: Plasmodium falciparum; assay: GSK_TCMDC: Inhibition of Plasmodium falciparum 3D7 in whole red blood cells, using parasite LDH activity as an index of growth. Test compounds present at 2uM
[2] = test system: Plasmodium falciparum; assay: GSK_TCMDC: Inhibition of Plasmodium falciparum Dd2 in whole red blood cells, using parasite LDH activity as an index of growth. Test compounds present at 2uM
[3] = test system: HepG2; assay: GSK_TCMDC: Percent inhibition of human HepG2 cell line. Test compounds present at 10uM.

| Structure (SMILES) | Inhibition [1] [%] | Inhibition [2] [%] | Inhibition [3] [%] |
| --- | --- | --- | --- |
| CS(=O)(=O)N1CC2(CCN(CCC(NC(=O)/C=C/c3ccccc3)c3ccc(Cl)c(Cl)c3)CC2)c2ccccc21 (centres undefined) | 97 | 55 | 18 |
| CC(C)[C@H](NC(=O)c1ccc(O)c(-c2ccc(Cl)c(Cl)c2)c1)C(=O)NC1CCCCCC1 | 99 | 99 | 0 |
| Oc1ccc2nc(NCCCc3ccccc3)nc(NCCc3ccccc3)c2c1 | 99 | 88 | 31 |
| N#Cc1ccc(CN2CCC(Oc3ccc(NC(=O)c4ccco4)cc3Cl)C2)cc1.O=C(O)C(F)(F)F (centres undefined) | 95 | 95 | 13 |
| COc1cccc(-c2cc(C(=O)NC3CCC(N4CCC(c5ccccc5C)CC4)CC3)[nH]n2)c1 (centres undefined) | 99 | 58 | 60 |
| O=C(O)C(F)(F)F.c1ccc2[nH]c(-c3ccc(-c4ccc(CN5CCN(CCN6CCOCC6)CC5)cc4)s3)nc2c1 | 100 | 100 | 39 |
| Fc1ccc2[nH]c3c(NCCN4CCCCC4)ncnc3c2c1 | 99 | 44 | 24 |
| COc1cc(CS(C)(=O)=O)ccc1Nc1nccc(-c2c(-c3cccc(NC(=O)c4c(F)cccc4F)c3)nn3ccccc23)n1 | 92 | 71 | 46 |
| Cc1c(Cc2ccc(F)cc2)c(Cl)nc2nc(N)nc(N)c12 | 92 | 1 | 66 |
| Cc1nnsc1C(=O)Nc1cccc(-c2cccc(-c3nc4cc(C(F)(F)F)ccc4[nH]3)c2)c1 | 100 | 100 | 70 |
| CC(C)(C)C(=O)N1CCN(c2ccc([N+](=O)[O-])c(NC3CC3)c2)CC1 | 95 | 97 | 8 |
| N#Cc1ccc(S(=O)(=O)N2C(c3cccc([N+](=O)[O-])c3)C(C(=O)c3ccccc3)N(C3CCCCC3)C2c2cccc([N+](=O)[O-])c2)cc1 (centres undefined) | 83 | 79 | 16 |
| NC(=O)NC(=O)C=Cc1ccco1 | 97 | 0 | 32 |
| C=CC(=O)Nc1ccc(Cl)cc1C(O)c1ccccc1 (centres undefined) | 100 | 5 | 0 |
| CNCCNCc1ccc(-c2ccc(-c3nc4cc(C(F)(F)F)ccc4[nH]3)s2)cc1.O=C(O)C(F)(F)F | 99 | 100 | 30 |
| Cc1cc(NC(=O)c2cc(S(=O)(=O)N3CCCCC3)ccc2C)no1 | 95 | 29 | 0 |
| COc1ccc(CNC2CCN(C)CC2)cc1-c1ccc(S(=O)(=O)NC2CCC2)c(F)c1.O=C(O)C(F)(F)F | 100 | 97 | 96 |
| CS(=O)(=O)N(c1ccccc1)c1cc(C(=O)N[C@@H](Cc2ccccc2)[C@H](O)CNC2CCCCC2)cc(N2CCCC2=O)c1 | 100 | 97 | 8 |
| CCCC(C)C(=O)N1CCOC(COCc2cccc(C(F)(F)F)c2)(c2ccc(Cl)cc2)C1 (centres undefined) | 97 | 91 | 2 |
| CCOc1ccc(-c2nonc2NC(=O)c2ccc(Cl)cc2)cc1OCC | 94 | 47 | 28 |
| Cc1ccc(Cc2c[nH]c(NCCSCc3ccc(CN4CCOCC4)o3)nc2=O)cn1 | 95 | 0 | 2 |
| Nc1c(Cl)cc(C(O)CNCCCCCOCCc2ccccc2)cc1C(F)(F)F (centres undefined) | 99 | 96 | 3 |
| O=C(O)C(F)(F)F.O=[N+]([O-])c1cccc(CNCC2CCN(Cc3ccc(Cl)c(Cl)c3)CC2)c1 | 100 | 41 | 9 |
| CCc1ccc(NC(=O)N(CCCN2CCN(C)CC2)Cc2csc(-c3ccc(CNCc4ccccc4)cc3)n2)cc1.O=C(O)C(F)(F)F | 99 | 80 | 17 |
| CN(C)c1ccc(C=Cc2nc(=O)c3ccccc3o2)cc1 | 96 | 97 | 6 |
| O=[N+]([O-])c1ccc(Nc2nc(N/N=C/c3ccc(-c4ccc([N+](=O)[O-])cc4)o3)nc(Nc3ccccc3)n2)cc1 | 100 | 74 | 0 |
| CCCCN1CCN(CCCNc2c3ccccc3nc3ccccc23)CC1.Cl | 100 | 70 | 26 |
| COCCNC(=O)C(CNC(=O)c1ccc2c(c1)OCO2)NC(=O)c1ccc(-c2ccccc2)cc1 (centres undefined) | 90 | 3 | 14 |
